Test results as given in PubChem BioAssay AID1851 (National Center for Advancing Translational Sciences (NCATS), 2009).
About 5,700 (36%) of roughly 16,000 compounds were called active. Not shown: some 24% with an inconclusive outcome. Calls come from the whole dose curve; as a rule, active = well fitted curve in the direction sought with a large enough effect; inconclusive = small, poorly fitted or top-dose-only effect, or effect the other way; inactive = no such curve, though single readings can be large or run the other way. The list shows a part of the results.

Target: Cytochrome P450 1A2 (Homo sapiens) (UniProt P05177)
Experiment: Cytochrome panel assay with activity outcomes
Conditions: recombinant CYP, pro-luciferin dealkylation, luminescence, p450-cyp1a2; series mostly up to 57.1 µM; activity, negative = inhibition: at the top concentration
% is set by controls: 0 for no effect and ±100 for the full control effect.

Sequence of Cytochrome P450 1A2 (Homo sapiens) (P05177 whole entry, looked up): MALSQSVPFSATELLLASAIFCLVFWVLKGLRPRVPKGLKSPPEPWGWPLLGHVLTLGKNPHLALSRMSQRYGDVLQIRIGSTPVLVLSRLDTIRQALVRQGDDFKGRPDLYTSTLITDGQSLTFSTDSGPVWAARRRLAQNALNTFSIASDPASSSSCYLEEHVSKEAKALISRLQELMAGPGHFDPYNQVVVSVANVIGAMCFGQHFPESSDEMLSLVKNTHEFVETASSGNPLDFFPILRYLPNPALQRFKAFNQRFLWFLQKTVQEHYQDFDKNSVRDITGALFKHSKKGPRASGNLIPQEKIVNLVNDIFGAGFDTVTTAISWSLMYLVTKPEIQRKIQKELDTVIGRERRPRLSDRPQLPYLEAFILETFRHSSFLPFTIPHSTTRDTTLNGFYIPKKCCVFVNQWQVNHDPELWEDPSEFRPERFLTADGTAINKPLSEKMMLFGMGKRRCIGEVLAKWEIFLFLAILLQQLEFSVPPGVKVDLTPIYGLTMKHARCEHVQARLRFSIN

Structure (SMILES)	AC50	activity, negative = inhibition
CCN1C(=O)[C@H]2[C@H]3[C@H](O)[C@H](O)C/C(=N/OCC(C)C)[C@H]3CC[C@@H]2C1=O		-1.29% [at 11.4 µM] (inactive)
N#Cc1c(-c2ccc(Cl)cc2)nc2n(c1=O)CCCS2	1410 nM (active)	
CCN1C(=O)[C@H]2[C@H]3[C@H](O)[C@H](O)C/C(=N/OCC(C)C)[C@@H]3CC[C@@H]2C1=O		-10.8% [at 11.4 µM] (inactive)
CN(C)c1ncc2nc(CCc3ccccc3)c(=O)n(C3CC3)c2n1	3160 nM (active)	
CCOC(=O)Cc1csc(NC(=O)c2ccc(S(=O)(=O)N3CCCCC3)cc2)n1	15800 nM (active)	
C#CCCCO/N=C1/[C@H]2O[C@@H]2[C@@H](O)[C@H]2[C@H]1CCn1c(=O)n([C@@H](CC)c3ccccc3)c(=O)n12		-5% [at 11.4 µM] (inactive)
C/C(=N\O)c1ccc2[nH]ccc2c1	4470 nM (active)	
O=C(O)C[C@H](S)C(=O)O		-2.96% [at 11.4 µM] (inactive)
CC(C)[C@H](CO)Nc1nc(Nc2cc(N)cc(Cl)c2)c2ncn(C(C)C)c2n1	501 nM (active)	
C=CCn1c(SC(C)C(=O)NCc2ccc3c(c2)OCO3)nc2scc(-c3ccccc3)c2c1=O (configuration not stated)	10000 nM (active)	
CC(C)NC(=O)c1ccc2c(=O)n(Cc3ccco3)c(=S)[nH]c2c1	15800 nM (active)	
CCOC(=O)c1cnc(-c2ccccc2)nc1Oc1ccccc1	631 nM (active)	
O=C(Cn1ccnc1[N+](=O)[O-])NCCO		-3.66% [at 25.6 µM] (inactive)
CCc1c2c(nc3cccc(SC)c13)COC2	2510 nM (active)	
O=C(Cn1nc(C(F)F)cc1C(F)F)N/N=C/c1ccc2c(c1)OCO2	891 nM (active)	
O=C1Nc2cc(C(=O)N3CCOCC3)ccc2SC1N1CCOCC1 (configuration not stated)		-4.43% (inactive)
Cc1cccc(Nc2ccncc2S(=O)(=O)NC(=O)NC(C)C)c1		-15.6% [at 25.6 µM] (inactive)
Cc1ccc(S(=O)(=O)N[C@H]2COC(=O)C/C=C\[C@@H](C)[C@H](NS(=O)(=O)c3ccc(C)cc3)COC(=O)[C@H](C)NC(=O)C/C=C\[C@H]2C)cc1		-1.96% [at 11.4 µM] (inactive)
O=C1Nc2ccccc2/C1=N/c1sc2c(c1C(=O)NCCc1ccccc1)CCCC2	2510 nM (active)	
CCN(CC)Cc1c(O)ccc2c(=O)c(Oc3ccccc3OC)coc12		39.3% (inactive)
Clc1ccccc1CSc1nnc(-c2ccncc2)o1	794 nM (active)	
N[C@H](CCCC(=O)O)C(=O)O		-19.5% (inactive)
Cc1ccc(NC(=O)CN2C(=O)S/C(=C\c3cccn3C)C2=O)cc1		-13.8% (inactive)
O=C1[C@H]2[C@H]3[C@H](O)[C@H](O)C/C(=N/OC[C@@H](O)COCc4ccco4)[C@@H]3CC[C@@H]2C(=O)N1Cc1ccccc1		11.1% [at 11.4 µM] (inactive)

Structure (SMILES)	AC50	activity, negative = inhibition
N#Cc1cc(-c2ccccc2)cnc1Sc1ccc(Cl)cc1	1780 nM (active)	
Cc1ccccc1-c1nc(CS(=O)CC(=O)NCCN2CCN(Cc3ccccc3)CC2)c(C)o1 (configuration not stated)		-37.3% (inactive)
c1ccc(-c2c3ccccc3nc3[nH]c4ccccc4c23)cc1	501 nM (active)	
Cc1cc(N2C(=O)C(O)=C(C(=O)c3ccco3)C2c2ccc(O)cc2)no1 (configuration not stated)		-3.33% (inactive)
O=CN1CCN(C[C@H](O)CN2CCCCC2)CC1		-17.6% [at 2.29 µM] (inactive)
CC1(C)[C@@H]2CC[C@]1(C)[C@@H](OC(=O)/C=C\c1ccccc1)C2		-3.39% [at 2.29 µM] (inactive)
CC1CCc2c(C(=O)Nc3nccs3)csc2C1 (configuration not stated)	1000 nM (active)	
Cc1ccccc1C(=O)NC(C)c1ccc2c(c1)CCCC2 (configuration not stated)	11200 nM (active)	
COc1cccc(-c2nccc(NCc3ccccc3)n2)c1	501 nM (active)	
CNc1nc(-c2cccnc2)nc2ccccc12	100 nM (active)	
Cc1ccc(S(=O)(=O)NC(=O)c2cccn2C)cc1		-17.6% (inactive)
CN(C)CCNC(=S)Nc1cccc(Cl)c1		-24.8% (inactive)
O=C(c1ccco1)N1CCC2(CC1)CN(c1ccccn1)C2		-2.55% (inactive)
COc1ccc2[nH]cc(CCNc3ncnc4ccc(-c5cccnc5)cc34)c2c1	79.4 nM (active)	
Clc1ccc(Cl)c(Nc2ccnc(SCc3ccccc3)n2)c1	501 nM (active)	
COCCn1c(C)cc2c(c1=O)C(c1ccccc1F)C(C#N)=C(N)O2 (configuration not stated)	inactive	
Cc1cccc(C)c1NC(=O)N1CCC(N2CCCCC2)CC1		-15.1% (inactive)
Cn1ccnc1C[C@@](C)(O)c1ccccc1		-14.2% [at 11.4 µM] (inactive)
CCn1c(SCC(=O)N2CCOCC2)nc2oc3c(Cl)cc(Cl)cc3c(=O)c2c1=O	12600 nM (active)	
O=C(CSc1nc2ccccc2o1)Nc1nc2ccccc2s1	3160 nM (active)	
COC(=O)C1C(=O)C2=C(CC1C)NC(=O)CC2c1cccc(C)c1 (configuration not stated)		-28.9% (inactive)
CCOCC(=O)Nc1cc(C(=O)Nc2ccccc2)ccc1Cl	2510 nM (active)	
CN(C)Cc1ccccc1-c1ccc2ncnc(N(C)C)c2c1	12600 nM (active)	
